Compound activity as filed in PubChem.
Most compounds without a hit are left out; they make up all but 5.1% or so of the library.
Pol III holo inh = blocks replication by bacterial DNA polymerase III holoenzyme | hit rate 0.25% among 71,000 | Potency, µM (series often up to 57.1 µM), inactives show top-dose activity change, negative = inhibition | reconstituted DNA polymerase III holoenzyme replication, biochemical; note: % is set by controls: 0 for no effect and ±100 for the full control effect
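Reconstituted *E. coli* holoenzyme (0.35 nM Pol III, 1 nM beta, 154 nM SSB, 2 nM primase) was preincubated with compound for 15 min at RT. Synthesis on 1.4 nM ssM13Gori ran 35 min, then was stopped with PicoGreen/EDTA and read as dsDNA fluorescence.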
Hsp90 Hop PPI = changes Hsp90-Hop TPR2A binding signal, up or down; AlphaScreen TPR2A-His6 binding biotin-Hsp90 C-terminal peptide; Potency, µM (titrated, usually from 57 µM), inactives show at the top dose activity change, negative = inhibition; hit rate 0.44% among 71,000; AID 595; active = well fitted curve in either direction with a large enough effect; inconclusive = small, poorly fitted or top-dose-only effect, or another doubt; note: % is set by controls: 0 for no effect and ±100 for the full control effect
TSHR ag = activates the human thyroid stimulating hormone receptor; hit rate 0.48% among 73,000; Potency, µM (titrated, usually from 57.1 µM), inactives show top-dose activation, actives largely listed as activators; HEK293-CNG-TSHR cells (CNG channel as cAMP sensor), membrane potential dye, cAMP; P16473; active = well fitted activation curve with a large enough effect in the main read-out, with a control signal flat, not every such curve was filed as active; inconclusive = small, poorly fitted or top-dose-only effect, or a change in a side signal; inactive = no such curve, though single readings can be large or run the other way; % of control where 0% means no effect;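 note: the control signal comes from parental cells without the receptor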
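HEK 293 cells stably expressing TSHR and a cAMP-gated CNG channel; parental CNG-only cells as counterscreen. Cells preloaded 60 min with membrane potential dye plus 100 uM RO 20-1724, then compound 30 min; fluorescence read at 590 nm.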
Tau filament bind = binders of human tau filaments; recombinant tau filaments, thioflavin S fluorescence, 15 h; filaments grown with octadecylsulfate alongside compound; Potency, µM (highest dose often 57.1 µM), for the others: top-dose activity change, negative = inhibition; hit rate 2% among 71,000; AID 596;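 note: % is set by controls: 0 for no effect and ±100 for the full control effect; actives lower thioflavin S fluorescence by blocking filaments or displacing dye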
Target sequence (P10636 whole entry, looked up): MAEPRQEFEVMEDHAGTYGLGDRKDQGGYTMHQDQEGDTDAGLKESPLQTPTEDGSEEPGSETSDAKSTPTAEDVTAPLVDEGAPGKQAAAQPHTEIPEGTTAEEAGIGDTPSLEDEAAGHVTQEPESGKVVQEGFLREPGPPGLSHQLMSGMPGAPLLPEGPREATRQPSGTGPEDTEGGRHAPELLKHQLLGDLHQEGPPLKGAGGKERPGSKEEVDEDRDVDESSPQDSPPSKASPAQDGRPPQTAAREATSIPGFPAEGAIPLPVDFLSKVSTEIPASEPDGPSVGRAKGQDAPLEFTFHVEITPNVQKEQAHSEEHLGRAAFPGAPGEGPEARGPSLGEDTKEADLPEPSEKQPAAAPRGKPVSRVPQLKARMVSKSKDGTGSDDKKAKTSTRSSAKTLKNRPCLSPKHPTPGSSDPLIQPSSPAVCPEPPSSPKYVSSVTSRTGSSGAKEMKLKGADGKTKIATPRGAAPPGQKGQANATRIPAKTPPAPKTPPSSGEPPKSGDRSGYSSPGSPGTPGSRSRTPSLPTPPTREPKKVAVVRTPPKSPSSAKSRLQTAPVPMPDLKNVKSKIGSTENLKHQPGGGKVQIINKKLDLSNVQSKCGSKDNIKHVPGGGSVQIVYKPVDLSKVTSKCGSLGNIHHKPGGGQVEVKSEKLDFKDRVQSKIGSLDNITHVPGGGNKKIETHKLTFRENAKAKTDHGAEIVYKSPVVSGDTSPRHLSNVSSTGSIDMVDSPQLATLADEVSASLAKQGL
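Quantitative HTS: thioflavine S signal from ODS-induced tau filaments, excited at 450 nm, emission 510 nm. Conditions: 1 uM tau, 30 uM ODS, 15 h at 37 C, pH 7.4.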
HEK293 cAMP ctrl = parental HEK293 cAMP activation (counter-screen); Potency, µM (titrated, usually from 57.1 µM), for the others: top-dose activation, hits mostly activators; parental HEK293 CNG cAMP sensor, membrane potential fluorescence; hit rate 2.5% among 73,000; note: % of control where 0% means no effect; nearly all actives have a fitted effect of over 55% in size
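Counterscreen for endogenous-receptor signalling: CNG-channel HEK 293 cells report cAMP rise by membrane depolarization. After 60 min dye equilibration with 100 uM RO 20-1724, compounds incubated 30 min before bottom-read fluorescence at 590 nm.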
* marks the source's active call; other numbers are inactive results; ? = inconclusive; nt = not tested or not shown; ! = a repeat was not active; [ ] = dose if it differs, or a comment. Unless noted, calls come from the whole dose curve; as a rule, active = well fitted curve in the direction sought with a large enough effect; inconclusive = small, poorly fitted or top-dose-only effect, or another doubt; inactive = no such curve, though single readings can be large; an effect the other way counts as inactive or inconclusive. Potency is the fitted concentration of half-maximal effect.

SMILES	Pol III holo inh	Hsp90 Hop PPI	TSHR ag	Tau filament bind	HEK293 cAMP ctrl
O=S(=O)(Nc1ccc2c(c1)OCO2)c1ccc(Br)s1	2.7%	?	4.8%	20µM*	-0.1%
CCCS(=O)(=O)O	-4.4%[11.4 µM]	1.0%[11 µM]	-3.3%[11.4 µM]	-5.9%[11.4 µM]	5.0%[11.4 µM]
CCc1nc(C)cn1S(=O)(=O)c1cc(C)c(OC)cc1C	-1.3%	0.2%	?	1.8%	?
CCOC(=O)c1c(C)oc2cc(Br)c(O)c(Br)c12	4.9%	-2.7%	25.1µM*	-3.5%	11.0%
CC(C)(C)c1ccc(S(=O)(=O)/C=C\C#N)cc1	-7.9%	3.7%	?	24.2%	25.1µM*!
COc1cccc(-c2ccc3ncnc(Nc4ccccc4)c3c2)c1	9.2%	1.8%	?	73.5%	20µM*
COc1ncc2nc(C)c(=O)n(C)c2n1	6.7%	-5.0%	11.7%	11.9%	16.7%
C=CCn1c2ccccc2c2nnc(SCCCn3c(=O)[nH]c4ccccc43)nc21	-14.7%	-20.8%	?	3.16µM*	?
CCN1CCN(c2cc(C)c3cc(NC(=O)c4cnccn4)ccc3n2)CC1	-10.1%	-3.0%	-2.7%	10µM*	5.2%
CCN(CC)c1ccc(NC(=O)c2cccc(C)c2OC)c(C)c1	-0.9%	-19.6%	-8.3%	25.1µM*	-4.3%
CCN1CCN(c2cc(C)c3cc(NC(=O)Cc4ccc(OC)c(OC)c4)ccc3n2)CC1	-6.7%	-0.8%	-2.6%	-28.4%	0.6%
CN(C)CCCN1c2ccccc2Sc2ccc3ccccc3c21	-9.8%[11.4 µM]	-3.8%[11 µM]	3.0%[11.4 µM]	2.51µM*	0.8%[11.4 µM]
Cc1ccc(C(C(=O)NC2CCCC2)N(Cc2ccc(F)cc2)C(=O)c2csnn2)o1 (stereo not drawn)	-9.5%	-0.3%	?	36.9%	15.8µM*
FC(F)(F)c1cnc(Nc2ccc(N3CCOCC3)cc2)c(Cl)c1	-13.0%	-23.6%	?	31.6µM*	-33.4%
CC(C)Cn1c(SCC(=O)NC(=O)NC2CCCC2)nc2ccccc21	-0.2%	2.8%	?	24.2%	31.6µM*
CCC(C)(C(=O)NC1CCCC1)N(Cc1ccco1)C(=O)c1ccccn1 (stereo not drawn)	-5.8%	-5.6%	?	-23.2%	?
CCOC(=O)CSc1nc2ccccc2c(=O)n1CC1CCCO1 (stereo not drawn)	-8.1%	12.7%	?	-8.2%	15.8µM*
Cc1ccc2nc(NC(=O)CN(C)S(=O)(=O)c3cccc4nsnc34)sc2c1	-0.4%	4.8%	?	15.8µM*	?
CC(C)(CCc1nc2ccccc2[nH]1)C(=O)O	-10.4%[11.4 µM]	-0.9%[11 µM]	-4.9%[11.4 µM]	2.8%[11.4 µM]	13.4%[11.4 µM]
CCOC(=O)OCC1C=C[C@H](c2cc(-c3ccccc3)ccc2O)C(c2ccc(C(C)=O)cc2)O1 (stereo partly drawn)	nt	nt	-0.7%[11.4 µM]	nt	-4.4%[11.4 µM]
COc1cccc(NC(=O)c2ccccc2-c2nc(-c3ccc(Cl)cc3)no2)c1	2.1%	1.2%	?	24.7%	?
CCOc1ccc(OCCSc2nnnn2C2CCCCC2)cc1	-3.9%	?	?	-11.8%	20µM*
O=C(NC1CCS(=O)(=O)C1)OC1CCCCC1 (stereo not drawn)	0.501µM*	0.3%	10.2%	-3.6%	-17.9%
CCOC(=O)c1sc(NC(=O)CSc2nnc(-c3ccco3)n2CC)c(C(=O)OCC)c1C	-11.7%	2.9%	?	93.9%	?
O=C(CSc1nnc(-c2cccs2)n1CC1CCCO1)c1cc2ccccc2o1 (stereo not drawn)	0.1%	-8.1%	?	15.8µM*	?
SMILES	Pol III holo inh	Hsp90 Hop PPI	TSHR ag	Tau filament bind	HEK293 cAMP ctrl
COc1ccc(-c2noc(-c3ccccc3C(=O)NCc3ccco3)n2)cc1OC	3.6%	-6.5%	42.8%	10.2%	27.1%
O=C(c1ccco1)N1CCC2(CCCN(Cc3ccncc3)C2)CC1	-6.0%	-4.8%	7.3%	37.1%	14.3%
COc1ccc(Cn2c3nc4ccccc4nc3c3c(=O)n(Cc4ccco4)cnc32)cc1	-15.3%	-4.8%	8.6%	15.8µM*	19.9%
Clc1ccc(C(c2nnnn2C2CCCC2)N2CCSCC2)cc1 (stereo not drawn)	-4.9%	3.9%	?	-6.6%	3.16µM*
CN(C)C(=O)Cn1c(SCC(=O)NC2CCCCC2)nc2ccccc21	-2.6%	1.3%	0.3%	6.0%	20.3%
COc1ncc2nc(C)c(=O)n(Cc3cccs3)c2n1	-8.2%	-3.2%	nt	-2.3%	20.4%[2.29 µM]
CC1(C)[C@@H](CC(=O)O)CCC[C@@H]1CC(=O)O	1.4%[11.4 µM]	-2.7%[11 µM]	-5.2%[11.4 µM]	2.9%[11.4 µM]	6.6%[11.4 µM]
COc1ccc(-n2c(=O)c(-c3cc(F)cc(F)c3)nc3cnc(N(C)C)nc32)cc1	-7.4%	-1.8%	3.6%	0.5%	-6.0%
Cc1ccc2c(c1)C1C=CCC1C(C(=O)O)N2 (stereo not drawn)	?	?	-6.4%	?	4.6%
CCN(Cc1ccccc1)Cc1cc(OC)cc(OC)c1	4.0%[11.4 µM]	3.3%[11 µM]	?	-9.6%[11.4 µM]	5.01µM*
N#CCCn1c(=O)c(CCc2ccccc2)nc2cnc(N3CCOCC3)nc21	-4.5%	18.1%	10.2%	82.0%	15.3%
COC(=O)N1CCC2(CCCN(C(=O)Nc3ccccc3)C2)CC1	-6.2%	-8.8%	3.2%	5.3%	4.8%
O=C(OCC(=O)N1CCCC1)c1cncc(Br)c1	-1.8%	-2.2%	0.8%	-2.8%	7.7%
O=C(NCCCCN1CCCC1)c1ccc(Cc2nc3ccccc3[nH]2)cc1	nt	nt	-3.9%	nt	11.5%
CC(=O)N1[C@H](C)C=C[C@]1(Cc1ccccc1)C(=O)NCCc1c[nH]c2ccccc12	-6.0%	-6.1%	0.5%	-8.8%	28.0%
